Assay outcomes: PubChem BioAssay, National Center for Advancing Translational Sciences (NCATS)
This is a sample that favours compounds with a hit; in the whole collection about 12% have one here.
HP1b binding inh – blocks HP1-beta chromodomain binding to methylated histone tails. P83916. AlphaScreen HP1-beta / biotin-H3K9me3 peptide binding. Potency, µM (highest dose often 114 µM), for inactives: at the top dose activity change, negative = inhibition, actives largely listed as inhibitors. hit rate 0.56% among 390,000. AID 540317; further: nearly all actives have a fitted effect of over 70% in size
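HP1-beta protein (50 nM final) preincubated 30 min at room temperature with biotinylated H3(1-18)K9me3 peptide (50 nM) in PBS pH 7.4, 0.01% Tween-20, then compound added for 30 min. AlphaScreen streptavidin donor/nickel chelate acceptor beads (10 ug/mL final), 30 min dark, luminescence read.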
G9a inh – G9a (human) methyltransferase inhibition; Q96KQ7; G9a H3K9 monomethylation, AlphaScreen, 2 h; Potency, µM (series often up to 102 µM), without a hit: at the top dose activity, negative = inhibition, most hits filed as inhibitors; hit rate 8.8% among 350,000; further: on the % scale 0 is the no-effect control and ±100 the full control effect; nearly all actives have a fitted effect of over 75% in size
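Readings reflect AlphaScreen signal from monomethyl-H3K9 antibody detection. HMT at 20 nM; substrate b-H3K9 500 nM; cofactor SAM 20 uM; 2 h RT reaction; compounds tested as titrations in qHTS with 15 min preincubation.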
Sfp inh – Sfp phosphopantetheinyl transferase inhibition | Biochemical Sfp PPTase activity, qHTS | hit rate 3.5% among 310,000 | Q9F4F7 | Potency, µM, without a hit: largest response in the series, negative = inhibition, hits mostly inhibitors;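 further: the enzyme is Sfp with the accession as filed and its product quenches rhodamine fluorescence; 0% = enzyme reaction without inhibitor and -100% = no enzyme wells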
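Step 1, compound plus 15 nM Sfp-PPTase, 15 min, room temperature. Step 2, add rhodamine-CoA (5 uM) and BHQ-2-YbbR (12.5 uM). Step 3, read 525/598 nm fluorescence at 0 and 30 min.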
TDP1 block – TDP1 (human) enzyme inhibition; Q9NUW8; recombinant TDP1, AlphaScreen DNA substrate cleavage; Potency, µM (doses to about 130 µM), for inactives: at the highest dose activity change, negative = inhibition, usual class: inhibitors; hit rate 0.28% among 350,000; AID 485290; further: on the % scale 0 is the no-effect control and ±100 the full control effect; nearly all actives have a fitted effect of over 40% in size
Target sequence (Q9NUW8 whole entry, looked up): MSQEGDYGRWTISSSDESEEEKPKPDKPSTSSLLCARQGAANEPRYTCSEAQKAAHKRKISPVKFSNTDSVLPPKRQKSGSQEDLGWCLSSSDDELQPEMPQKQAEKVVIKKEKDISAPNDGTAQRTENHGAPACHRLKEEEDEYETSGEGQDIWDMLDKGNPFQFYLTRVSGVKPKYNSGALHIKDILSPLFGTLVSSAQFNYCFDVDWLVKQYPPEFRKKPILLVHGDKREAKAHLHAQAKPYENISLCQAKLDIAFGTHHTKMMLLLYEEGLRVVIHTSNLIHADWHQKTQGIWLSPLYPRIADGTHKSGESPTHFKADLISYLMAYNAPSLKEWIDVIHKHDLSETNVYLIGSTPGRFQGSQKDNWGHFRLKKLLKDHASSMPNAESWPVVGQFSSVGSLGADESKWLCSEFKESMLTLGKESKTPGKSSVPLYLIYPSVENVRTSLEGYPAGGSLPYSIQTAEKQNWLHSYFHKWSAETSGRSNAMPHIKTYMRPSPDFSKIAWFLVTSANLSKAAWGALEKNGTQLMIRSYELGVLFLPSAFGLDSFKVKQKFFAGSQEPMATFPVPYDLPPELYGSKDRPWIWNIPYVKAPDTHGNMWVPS
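AlphaScreen read-out: signal falls as enzyme removes the 3' tyrosine-FITC from a 5'-biotinylated DNA oligo (15 nM, 5 min, RT). Enzyme was E. coli-made recombinant Tdp1 at 1 nM, exposed to compound for 15 min beforehand; beads 10 ug/ml, 10 min.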
JMJD2A Tudor – inhibitors of human JMJD2A Tudor domain | AlphaScreen JMJD2A-Tudor / H3K4me3 peptide binding | O75164 | hit rate 4.4% among 390,000 | Potency, µM (titrated, usually from 114 µM), without a hit: top-dose activity change, negative = inhibition, hits mostly inhibitors; further: on the % scale 0 is the no-effect control and ±100 the full control effect; nearly all actives have a fitted effect of over 50% in size
BAZ2B inh – BAZ2B (human) inhibition. Q9UIF8. AlphaScreen BAZ2B-H3K14Ac peptide displacement. Potency, µM (series often up to 114 µM), for inactives: top-dose activity change, negative = inhibition, hits mostly inhibitors. hit rate 4.4% among 360,000; further: on the % scale 0 is the no-effect control and ±100 the full control effect; nearly all actives have a fitted effect of over 60% in size
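Protein-peptide AlphaScreen: BAZ2B 50 nM, b-H3K14Ac 50 nM, 1x PBS pH 7.4 + 0.01% Tween-20. Preincubation 30 min RT; cpd 30 min RT (top 110 uM); beads 20 min RT, light-protected.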
* marks the source's active call; other numbers are inactive results; ? = inconclusive; / = no result shown; ! = not confirmed by another sample; [ ] = remark or other dose. The call rests on the fitted dose curve; in most records, active means well fitted curve in the direction sought with a large enough effect; inconclusive means small, poorly fitted or top-dose-only effect, or another doubt; inactive means no such curve, though single readings can be large; an effect the other way counts as inactive or inconclusive. Potency means the concentration at half of the fitted maximal effect.

SMILES	HP1b binding inh	G9a inh	Sfp inh	TDP1 block	JMJD2A Tudor	BAZ2B inh
Cc1nc(SCc2ccc(O)c([N+](=O)[O-])c2)n[nH]1	11%[57 µM]	6.3µM*	?	-2%	?	-4%
Cc1cccc(C=Nc2ccc3c4c(cccc24)CC3)c1O	5%	?	-24%	4%	-29%	?
O=C(Nc1c(-c2ccc(F)cc2)nc2ccccn12)c1ccccc1F	52%	2%[59 µM]	/	12%	3%	2%
COc1ccccc1/C=C1\SC(N2CCC(C)CC2)=NC1=O	13%	-11%	-11%	/	-26%	-21%
Cc1c(C(=O)N2CCOCC2)c(S(=O)(=O)Nc2ccccc2F)c(C)n1C	61%	21%[59 µM]	17%	5%	-8%	2%
CNC1=C([N+](=O)[O-])CC([N+](=O)[O-])=C(N2CCNCC2)N1C	9%	45µM*	19%	0%	-12%	-1%
COc1cc(/C=C2/SC(=S)N(CC3CCCO3)C2=O)ccc1O (centres undefined)	45µM*	28µM*	?	7%	?	45µM*
COC/C=C/C1=CC2=CC(=O)C(C)(OC(=O)C3CCCC3)C(=O)C2=CO1 (centres undefined)	?	?	79µM*	-1%	63µM*	56µM*
COc1ccc(C(=O)NC2CCCc3ccccc32)c(OC)c1OC (centres undefined)	19%	11%	2%	0%	7%	7%
COc1cccc(CNCc2ccc(C(=O)O)cc2)c1OC	12%	-35%	12%	0%	4%	-32%
CC(C)C(NC(=O)c1ccc(C(C)(C)C)cc1)C(=O)Nc1cccc(S(N)(=O)=O)c1 (centres undefined)	-3%	-40%	10%	3%	-35%	?
COc1ccc(C)cc1Nc1n[n+](-c2ccccc2)c(-c2cc(OC)c(OC)cc2Br)s1	19%	40µM*	-28%	/	?	50µM*
O=C(NC(Cc1ccccc1)C(=O)O)/C(=C/c1ccc([N+](=O)[O-])cc1)NC(=O)c1ccc(Br)o1 (centres undefined)	36%	-21%	13%	9%	2%	-29%
CCOC(=O)CSc1nc(C2CC2)cc(-c2ccc(Cl)cc2)c1C#N	20%	-2%[59 µM]	18µM*	-3%	-17%	19%
COc1cccc(CC2(CO)CCCN(Cc3[nH]c4ccc(C)cc4c3C)C2)c1 (centres undefined)	-19%	45µM*	-2%	5%	-22%[11.4 µM]	?
CC(=O)Nc1n[nH]c(=S)s1	?	/	/	/	5µM*	/
Cc1cc(/C(=N/O)C(C)(C)NO)ccc1Cl	-18%	?	-10%	-3%	20µM*	-8%
O=C(CN1C2CCC1CC(NC(=O)NC1CCCCC1)C2)NC1CC1 (centres undefined)	20%	71µM*	10%	4%	-19%	9%
Cc1ccc(CCNC(=O)C2=CCN(S(=O)(=O)c3ccccc3)CC2)cc1	63%	-12%[59 µM]	15%	4%	-4%	-10%
O=C(C#Cc1ccccc1)c1ccc([N+](=O)[O-])cc1	-2%	10µM*	-5%	7%	-35%	?
CC1=NCC(C)c2c1[nH]c1ccccc21 (centres undefined)	?	13µM*	-13%	1%	?	?
CCc1nc(SCC(=O)Nc2ccc(N(C)C)cc2)c2ccccc2n1	1%	10µM*	?	/	-33%	-30%
COc1cc(C2N(c3ccccc3)CCN2c2ccccc2)cc(OC)c1OC	-6%	?	-20%	1%	?	?
O=c1cc(-c2ccccc2O)oc2c(O)c(O)ccc12	/	/	4µM*	/	/	/
CNC(=S)N1CCN(c2nc(-c3ccc(Cl)cc3)cs2)CC1	-11%	12%	6%	/	-14%	0%
Cc1cc(C(=O)O)ccc1-c1ccc(/C=C2\NC(=O)N(Cc3ccc(F)cc3)C2=O)o1	11%[57 µM]	28µM*	?	4µM*	?	40µM*
